From PubChem
Compounds with a hit are over-represented: about 4.2% of the library has one in this group of screens.
TIM10 inh: inhibits growth of TIM10 yeast strain; S. cerevisiae TIM10 strain growth, BacTiter-Glo luminescence, 24 h; inhibition, % at 10 µM; hit rate 1.4% among 330,000;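 active = inhibition of 40% or more at the single tested concentration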;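 also: wild-type TIM10 isogenic control strain grown at permissive 25 °C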
tim10-1 inh: inhibits growth of tim10-1 mutant yeast | S. cerevisiae tim10-1 ts strain growth, BacTiter-Glo, 24 h | inhibition, % at 20 µM | hit rate 2.2% among 330,000;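 active = inhibition of at least 40%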;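 also: mutant grown at 25 °C; 0% = DMSO wells with yeast and 100% = wells holding no yeast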
NALP1 inh: inhibitors of NALP1 inflammasome in yeast; S. cerevisiae NALP1/ASC/caspase-1 growth, X-gal OD620, 72 h; inhibition, % at 10 µM; hit rate 0.61% among 280,000; AID 2071; in the data active = inhibition mostly above about 24%, no sharp cut-off; inactive = mostly below about 32%
tim23-1 inh: tim23-1 yeast growth inhibition | S. cerevisiae tim23-1 growth, BacTiter-Glo luminescence, 24 h | inhibition, % at 20 µM | hit rate 1.3% among 330,000;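 active = growth inhibition of the mutant yeast at or above 50%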;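 also: temperature-sensitive mutant grown at 25 °C; plate controls were DMSO-treated mutant yeast for no effect and medium wells lacking yeast for full effect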
NLRP3 yeast inh: NALP3 inhibition in yeast | Yeast reconstituted NLRP3/ASC/caspase-1, beta-gal luminescence, 24 h | inhibition, % at 10 µM | hit rate 0.39% among 330,000 | AID 2825;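 active = inhibition of 50% or more; inactive = inhibition below 50%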;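 also: plate controls were induced DMSO wells for no effect and uninduced yeast grown without galactose for full effect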
V-ATPase pH: regulators of yeast V-ATPase proton transport; response, % at 10 µM; S. cerevisiae, pHLuorin cytosolic pH fluorescence; hit rate 0.37% among 350,000; in the data active = response mostly above about 7.3%, no sharp cut-off; inactive = mostly below about 5.4%; also: actives read high
tim10 confirm: confirmation of TIM10 yeast growth inhibitors; inhibition, % at 10 µM; hit rate 63% among 4,600; S. cerevisiae tim10 strain growth, BacTiter-Glo luminescence, 24 h; shares compounds with TIM10 inh;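 active = inhibition of yeast growth at or above a set limit in either of two replicates at 10 µM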;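 also: this counterscreen used the strain with wild-type TIM10; 0% = yeast with DMSO and 100% = medium wells lacking yeast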
tim23-1 conf: tim23-1 yeast growth inhibition, confirmed. S. cerevisiae tim23-1 growth, BacTiter-Glo luminescence, 24 h. hit rate 83% among 4,400. inhibition, % at 20 µM. shares compounds with tim23-1 inh;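 active = inhibition above about 39% in either of two replicate wells at 20 µM, limit read from the data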;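 also: temperature-sensitive tim23-1 mutant grown at 25 °C; 0% = DMSO wells with yeast and 100% = medium wells without yeast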
Active calls of the source: *; nt = no result given.

SMILES	TIM10 inh	tim10-1 inh	NALP1 inh	tim23-1 inh	NLRP3 yeast inh	V-ATPase pH	tim10 confirm	others
CC(C)c1c(C(=O)N/N=C/c2ccc3c(c2)OCO3)nnn1-c1nonc1N	2	11	14	19	23	1	nt
O=C(Nc1ccccc1C(=O)Nc1ccccn1)c1ccccc1F	-17	15	-4	28	21	-4	nt
CS(=O)(=O)N(CC(=O)Nc1ccccc1C(=O)N1CCOCC1)c1cccc(F)c1	7	2	18	3	4	-1	nt
O=Nc1ccc(NOC(=O)c2ccccc2Br)cc1	61*	20	24	57*	27	-3	60*	tim23-1 conf=73*
C=CCn1c(NC)cc(=O)n(C)c1=O	4	-5	-4	2	3	-5	nt
CC(=O)Nc1ccc(/C=C2\CCc3ccccc3C2=O)cc1	41*	34	24	61*	30	1	36*	tim23-1 conf=46*
NC(=O)c1nsc(C(=O)N(c2ccccc2F)C(C(=O)NCc2ccccc2)c2ccc(O)cc2)c1N (configuration not stated)	96*	-7	22	-4	1	-51	8
CC1(C)Cc2noc(N)c2C(C)(C)N1OC(=O)c1scc2c1OCCO2	-5	15	0	10	-5	4	nt
CN(CC(=O)Nc1cccc(F)c1)C(=O)C1CC(=O)N(Cc2ccco2)C1 (configuration not stated)	-4	-25	nt	-22	7	5	nt
c1ccc(Cn2c(-c3ccco3)nc3nc4ccccc4nc32)cc1	43*	35	7	27	14	-3	-21
Cc1ccc(C)c(N2CCN(C(=O)c3ccccc3Br)CC2)c1	26	31	nt	39	4	-5	nt
CC(C)(C)NC(=O)C(c1ccncc1)N(C(=O)Cn1nnc(-c2cccs2)n1)C1CCCCC1 (configuration not stated)	25	29	27	17	-1	-5	nt
Cc1ccc2nc(N(CCCN(C)C)C(=O)c3cc(-c4cccs4)nc4ccccc34)sc2c1	41*	40	15	60*	31	-2	42*	tim23-1 conf=31
Cc1nnc(SCC(=O)N2CCN(c3cccc(Cl)c3)CC2)n1C1CC1	-11	-11	nt	-4	4	-2	nt
COc1ccc(N(CC(=O)Nc2ccc(C)c(F)c2)S(=O)(=O)c2c(C)noc2C)cc1	14	12	8	6	-3	1	nt
CCOc1ccc2cc(C#N)c(SCC(=O)N3CCC(C)CC3)nc2c1	59*	36	2	52*	9	-3	14	tim23-1 conf=50*
O=C(N/N=C/c1c(O)ccc2ccccc12)c1cccc(C(F)(F)F)c1	43*	30	21	56*	-5	-2	13	tim23-1 conf=44*
COc1ccc(Cl)cc1C(=O)O/N=C(\N)c1ccc(Cl)cc1	79*	29	49	89*	12	2	83*	tim23-1 conf=44*
O=[S@]1Oc2ccccc2-c2ccccc21	58*	5	nt	69*	17	-3	76*	tim23-1 conf=-41
CCCc1nc2oc3c(NCC(C)O)ncnc3c2c2c1CCCC2 (configuration not stated)	41*	34	8	31	18	-53	45*
CCn1cc(C(=O)NCCC(=O)NC(C)C)c(=O)c2cc3c(cc21)OCO3	4	-9	10	-8	-2	3	nt
CCOC(=O)C1CCN(C(=O)c2cc3cc4ccc(OC)cc4nc3o2)CC1	41*	35	-8	68*	30	3	37*	tim23-1 conf=67*
Cc1[nH]n(-c2ccc(C(=O)O)cc2)c(=O)c1CCO	nt	nt	15	nt	nt	0	nt
Cc1ccc(-c2nc3c(c(=O)c4ccccc4n3C)c(=O)n2-c2ccc(F)cc2)cc1	-7	-18	16	9	4	-4	nt
COc1ccc2c(C(=O)CCl)c[nH]c2c1	43*	21	nt	53*	-20	3	29	tim23-1 conf=51*
SMILES	TIM10 inh	tim10-1 inh	NALP1 inh	tim23-1 inh	NLRP3 yeast inh	V-ATPase pH	tim10 confirm	others
COc1ccc(/C=C/C(=O)c2ccc(C(=O)/C=C/c3ccc(OC)c(OC)c3)cc2)cc1OC	-5	22	22	8	20	-3	nt
O=C1CS(=O)(=O)N(Cc2ccc(F)cc2)c2ccccc21	25	30	nt	53*	nt	0	nt	tim23-1 conf=47*
CN(c1ccccc1)S(=O)(=O)c1ccc(NC(=S)NC(=O)C2CC2)cc1	41*	32	23	34	-4	-3	-3
CC(=O)c1cccc(NC(=O)C(C)OC(=O)CNC(=O)c2ccc(C)s2)c1 (configuration not stated)	11	3	10	4	24	-3	nt
CO/C(N)=C(\C#N)N=Cc1ccccc1Cl	47*	23	6	52*	6	2	11	tim23-1 conf=64*
NS(=O)(=O)c1ccc(CCNC(=O)CNS(=O)(=O)c2cccc(Br)c2)cc1	-12	10	-20	4	-12	0	nt
COc1ccc(/C=C/C2=Nc3ccccc3NC(C)(C)C2)cc1OC	13	19	nt	51*	-4	-1	nt	tim23-1 conf=43*
Cc1ccc(C(C[N+](=O)[O-])Sc2ccc(N)cc2)cc1 (configuration not stated)	56*	39	26	75*	49	3	51*	tim23-1 conf=90*
CC(=O)Nc1ccc(/C=C(\C#N)C(=O)NC2CCCCC2C)cc1 (configuration not stated)	68*	38	6	47	16	-2	45*
Cc1ccc(NC(=O)c2ccccc2)s1	58*	26	-6	55*	3	-2	38*	tim23-1 conf=74*
CC(C)OP(=O)(OC(C)C)/C(C=O)=N\Nc1ccc([N+](=O)[O-])cc1	51*	38	-4	67*	41	2	50*	tim23-1 conf=67*
CC(=O)N1CCN(C(=O)CCNS(=O)(=O)c2ccccc2)CC1	4	8	nt	7	12	1	nt
COc1ccc(C(=O)CC(=O)c2ccc(OC)cc2)cc1	12	16	9	6	39	0	nt
CSc1ccc(OCC(=O)Nc2ccc(N3CCOCC3)c(Cl)c2)cc1	3	-1	23	-5	32	4	nt
N=C1SC(CC(=O)Nc2ccc([N+](=O)[O-])cc2)C(=O)N1c1ccccc1 (configuration not stated)	57*	-9	14	5	-3	3	9
CCOC(=O)C1=C(C)Nc2[nH]c(=O)[nH]c(=O)c2C1c1cccs1 (configuration not stated)	-2	2	16	-7	1	-3	nt
O=C(CCC(=O)N1CCN(c2ccccc2F)CC1)c1ccc(F)cc1	-33	-43	-8	-15	19	1	nt
CC1=CC(C)(C)NC(=S)N1C(C)c1ccccc1 (configuration not stated)	46*	24	-14	62*	6	-5	28	tim23-1 conf=33
CCCCC(=O)NC(c1ccco1)c1cc(Cl)c2cccnc2c1O (configuration not stated)	-33	33	-4	43	3	2	nt
CC1(C)CC(=O)C(N=Nc2ccc(-c3ccccc3)cc2)=C(O)C1	-11	0	8	0	18	-2	nt
